Reference: paper PMC7819943, “Rice protein-binding microarrays: a tool to detect cis-acting elements near promoter regions in rice”
Whole data set: some 68,000 sequences, median “fluorescence intensity (a.u.)” near 9,100, cut for the highest 2% near 16,000. The sample holds the highest values, similar sequences and a random draw of the others, so the mix is not that of the screen.

Target: OsWRKY34 (Oryza sativa, UniProt Q0JBA9 1-250)
Experiment: protein-binding microarray (RPBM); PBS, 2% BSA, 51.3 ng/ul salmon testes DNA, 50 uM zinc acetate, 200 nM TF, 25 C, 1 h; high values mean tight binding
Conditions: protein: recombinant; tags: N-terminal polyhistidine and DsRed monomer fusion (pET32a); label: CyDye5-dUTP incorporated in the synthesized complementary strand; 3' TTTTT single-stranded linker to array surface; dsDNA, one strand shown
How it was run: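 Transcription factors were made in E. coli BL21-CodonPlus as N-terminal fusions to a polyhistidine tag and DsRed, then purified on Ni–NTA. After primer extension with Cy5-dUTP and blocking with 2% BSA, a custom Agilent array was exposed for 1 h at 25 °C to 200 nM protein in PBS, 2% BSA, salmon testes DNA and 50 µM zinc acetate. Washed arrays were scanned on an Axon 4000B, and the binding signal is per-feature fluorescence intensity in arbitrary units.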

Sequence of OsWRKY34 (Q0JBA9 entry or part of it): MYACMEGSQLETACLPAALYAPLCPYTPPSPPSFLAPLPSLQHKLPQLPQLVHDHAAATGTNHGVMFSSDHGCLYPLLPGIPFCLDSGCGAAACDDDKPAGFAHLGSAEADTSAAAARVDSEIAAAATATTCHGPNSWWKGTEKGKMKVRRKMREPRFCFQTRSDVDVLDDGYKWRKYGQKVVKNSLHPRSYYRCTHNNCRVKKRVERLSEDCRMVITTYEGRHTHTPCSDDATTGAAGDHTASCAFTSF

Sequence	binding signal
ACGAACGGTCAAACATGTGCTAAAAAGTCAACGGTGTCAACGGAGTCACCTAGTGCAG	15900 fluorescence intensity (a.u.)
CGATCGGGCCGCGGCGCGAGGGAGGGGATCGGTGCGCGCGCGGAGTCACCTAGTGCAG	8060 fluorescence intensity (a.u.)
ATATTCTCATTTTCAGTCTGTTGCACTAATTTTGCTATTTCGGAGTCACCTAGTGCAG	12800 fluorescence intensity (a.u.)
TTGTAAGTTTGTGTGTAGGAAAGTTTTGATGTGAGGAAAACGGAGTCACCTAGTGCAG	9150 fluorescence intensity (a.u.)
CCTCGCCGAAGCCTCTCTACCTCTGTGTGTCTCTCTCTCCCGGAGTCACCTAGTGCAG	8120 fluorescence intensity (a.u.)
CAGTCTGTCTTGGTCTCTTTGTTCAGTCATGGTCTCTCTTCGGAGTCACCTAGTGCAG	19000 fluorescence intensity (a.u.)
TTGATACCGTTGACTTTTTAGCACATGTTTGACCATTCATCGGAGTCACCTAGTGCAG	39400 fluorescence intensity (a.u.)
CGGAGATCTTCAGAAACGAGTTATTTTTCCTCGCAAAACGCGGAGTCACCTAGTGCAG	8690 fluorescence intensity (a.u.)
TTTCTCATATGTTTGACCATTCGTCTTATTAAAAAAATTTCGGAGTCACCTAGTGCAG	8930 fluorescence intensity (a.u.)
GTATGACTTCTCCGTTTTTATATTTGCACTAATTTTTTAACGGAGTCACCTAGTGCAG	11200 fluorescence intensity (a.u.)
TACCTGTTTGTTTTTAAGTTCAGATATTATATTACGTAACCGGAGTCACCTAGTGCAG	8930 fluorescence intensity (a.u.)
CACACCATTTCCTTTTTCTTTAGAAAATATCACACTATCACGGAGTCACCTAGTGCAG	9060 fluorescence intensity (a.u.)
TGACGTTTGACCAAAGTTTTCTTCAATTTTTCAGAAATGGCGGAGTCACCTAGTGCAG	9900 fluorescence intensity (a.u.)
TTACCGATGCGACCTGTCCCTGTCACTCCCGCCTCGGTAACGGAGTCACCTAGTGCAG	9060 fluorescence intensity (a.u.)
TTCTTTTGTTGTGTGGGTGTATGTTTTGGTTATGTGCATTCGGAGTCACCTAGTGCAG	8810 fluorescence intensity (a.u.)
CGTTTCAAAATGTTTGACACCGTTGACTTTTTAGTACATGCGGAGTCACCTAGTGCAG	35900 fluorescence intensity (a.u.)
CCCATCGCATCTTTCCCACTCGCCCCACGCCCGCACGTCTCGGAGTCACCTAGTGCAG	18800 fluorescence intensity (a.u.)
CCCATTATTTTTTATACCTTTATTTATCTTCTGTGTTTTTCGGAGTCACCTAGTGCAG	13500 fluorescence intensity (a.u.)
TTAATCTTCACGCGTTTGCTTACTCCTATATATATATGTACGGAGTCACCTAGTGCAG	9730 fluorescence intensity (a.u.)
GGGTTTTTGGTTTTGGTTTTGATTTTGATTTTGATTTTGACGGAGTCACCTAGTGCAG	16400 fluorescence intensity (a.u.)
TATTTGACGCCGTTGATTTTTTTAAATATGTTTGACCGTTCGGAGTCACCTAGTGCAG	11000 fluorescence intensity (a.u.)
GCCACAGCTCTTGATTTCTCGCTGGATCCTGGTTTTCACCCGGAGTCACCTAGTGCAG	8430 fluorescence intensity (a.u.)
CTGTCCTCTATCGATTGTTCTGACTTGGGTCACCATGTAACGGAGTCACCTAGTGCAG	8990 fluorescence intensity (a.u.)
CATATGTTTACACCCAAATTTGGCACCTAGGATTAAAATACGGAGTCACCTAGTGCAG	8350 fluorescence intensity (a.u.)
GCGGGATCGCGCGGGCGGCGGCGGCGGCGGGGAGGGGATGCGGAGTCACCTAGTGCAG	16900 fluorescence intensity (a.u.)
TTATGAGGGTAAGTTTGTATTTGTCATATTTGGGTTGCTACGGAGTCACCTAGTGCAG	8110 fluorescence intensity (a.u.)
TGTCTTTATTAAGTGCAAATGTATTTGGATTCCAACCCTTCGGAGTCACCTAGTGCAG	8180 fluorescence intensity (a.u.)

Sequence	binding signal
ATCTGGTAACTCAAGTGCTCTCTTCCTGACTGCTGCAGCACGGAGTCACCTAGTGCAG	9470 fluorescence intensity (a.u.)
TGTTGTTTTGGTCTACAGTTGTCTTTTGAGTTGTTGTATTCGGAGTCACCTAGTGCAG	12200 fluorescence intensity (a.u.)
TGGTGTGTTTTTTGGGATGTTTCGGTAGGTATTTTGTGATCGGAGTCACCTAGTGCAG	12000 fluorescence intensity (a.u.)
CATGGAGGGAGGGAGGGAGGCGGAAGCGGAGGCGTGGGAGCGGAGTCACCTAGTGCAG	9980 fluorescence intensity (a.u.)
AGAGGGAGTATTATGTTTATGCTTTTAATTTTTCACTTTGCGGAGTCACCTAGTGCAG	9150 fluorescence intensity (a.u.)
CGAAATGGGAGGCGGGGTTTAGGGTTTCCGGCGGGGAGGGCGGAGTCACCTAGTGCAG	25200 fluorescence intensity (a.u.)
GGCTGGGTGTTACAACTTTGTCCAAAACATCAATAATTATCGGAGTCACCTAGTGCAG	8610 fluorescence intensity (a.u.)
ATACCACCTTATATACTTTGCCAAAACCACCTTTTCCAAGCGGAGTCACCTAGTGCAG	9040 fluorescence intensity (a.u.)
TTTTTTTTTTATCCGTCCCTACTCCTCGCACCTTAAAAATCGGAGTCACCTAGTGCAG	10300 fluorescence intensity (a.u.)
TGGCATTTTTTTTTTTGGAATTGAGCACTTGTTAATGTCACGGAGTCACCTAGTGCAG	8110 fluorescence intensity (a.u.)
TTTTTTTAAAATTTGCATGTTTTTTGGTCGTGTAAAATTTCGGAGTCACCTAGTGCAG	8290 fluorescence intensity (a.u.)
AGACTTTATTTTTTCCCTGGGCTAAGGACTAGTCCCATATCGGAGTCACCTAGTGCAG	8980 fluorescence intensity (a.u.)
GTGAGGACGGCCTGCGGGTGCATGCGGGCGCAACAAGTAGCGGAGTCACCTAGTGCAG	17500 fluorescence intensity (a.u.)
TCGTTATACCTGGTTTTTTTGGTTGAGGGATGTTATTCGACGGAGTCACCTAGTGCAG	12500 fluorescence intensity (a.u.)
CTCGATTGCGTGTTGTAGATTTTGTGTTTTTGTTCTTGCGCGGAGTCACCTAGTGCAG	8030 fluorescence intensity (a.u.)
GACTTTATATGTGACTTTTTTTTTAACTTTTTCATAATTTCGGAGTCACCTAGTGCAG	9730 fluorescence intensity (a.u.)
TACTCCTTATATTCCTTCATTTTTCAGCCTCGATCAGCTCCGGAGTCACCTAGTGCAG	8130 fluorescence intensity (a.u.)
TTGGTTTGGTTGCTCCTCGCGCTGTTATTGGTTGCTCCTCCGGAGTCACCTAGTGCAG	19900 fluorescence intensity (a.u.)
AATACTTGCGAGCTCCGATCTCTTCTTCTTCTTCGTGAGCCGGAGTCACCTAGTGCAG	8180 fluorescence intensity (a.u.)
TGGTTTTATAGGCGTGGGGTGTGGAGCTTCGAGGGGAAGGCGGAGTCACCTAGTGCAG	13900 fluorescence intensity (a.u.)
TGTTTATTTTTTTCGTTAAATTTGATTGTTTCCATTTGCACGGAGTCACCTAGTGCAG	9770 fluorescence intensity (a.u.)
ATTTATTAGTTTGATCCCTCTTTTATCACCATGTATTGCCCGGAGTCACCTAGTGCAG	8570 fluorescence intensity (a.u.)
GAGTAGAGGTGGGAGGAAGCGGTGGTGTGGTGGGGTGGGGCGGAGTCACCTAGTGCAG	22100 fluorescence intensity (a.u.)
CTGCTGCCGCCGCCTCCTGGCCGCCGCCGCGGCGAGCGCGCGGAGTCACCTAGTGCAG	8280 fluorescence intensity (a.u.)
TCCCCTGTTCTCGTACACAAATTCGCAGCGATCTAATAGTCGGAGTCACCTAGTGCAG	8480 fluorescence intensity (a.u.)
CCCGCAGATTGGATTGGATTGGGTTGGATTGGATTGGATGCGGAGTCACCTAGTGCAG	10300 fluorescence intensity (a.u.)
ATTGTTATGTTCCTTTGTTTTCTTATAAATATAATTTAATCGGAGTCACCTAGTGCAG	9560 fluorescence intensity (a.u.)
